MCF10A rerep – inducers of DNA re-replication in MCF 10A breast cells. Potency, µM (titrated, usually from 46.1 µM), for inactives: at the top dose activity, positive = re-replication, most hits filed as activators. MCF 10A DNA re-replication, Hoechst nuclear intensity, 48 h. hit rate 2.9% among 350,000; note: % of control where 0% means no effect; nearly all actives have a fitted effect of over 50% in size
KB-V1 MDR tox – kills drug-selected multidrug resistant KB-V1 cells; Potency, µM (top dose mostly 46.1 µM), usual class: cytotoxic; KB-V1 MDR cells viability, CellTiter-Glo, 72 h; hit rate 3.4% among 400,000; AID 1347076; note: % is set by controls: 0 for no effect and ±100 for the full control effect; nearly all actives have a fitted effect of over 60% in size
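KB-V1 MDR subline cells in DMEM (phenol-red free, 10% FBS) exposed to compounds in qHTS concentration series for 72 h at 37 degrees C. Viability read by CellTiter-Glo luminescence; concentration-effect curves fitted after normalization and correction.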
HT1080-NT tox – kills 2HG-producing HT-1080-NT fibrosarcoma cells. HT-1080-NT fibrosarcoma viability, CellTiter-Glo ATP luminescence, 48 h. Potency, µM (series often up to 46.1 µM), for inactives: at the highest dose activity, negative = less viability, usual class: cytotoxic. hit rate 1.6% among 360,000. AID 686970;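 note: NT is the 2HG producing partner of a matched IDH1 knockdown line; 0% = DMSO-treated cells and -100% = media-only wells without cells; nearly all actives have a fitted effect of over 55% in size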
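Luminescent CellTiter-Glo readout after 48 hours of compound exposure at 37 degrees C defined viability of HT-1080-NT cells. Activity was normalized to DMSO wells and cell-free media wells; concentration-response curves were fitted and assigned curve classes.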
KB-3-1 cytotox – KB-3-1 parental cell cytotoxicity. KB-3-1 viability, CellTiter-Glo ATP luminescence, 72 h. Potency, µM (titrated, usually from 46.1 µM), actives largely listed as cytotoxic. hit rate 1.4% among 400,000; note: % is set by controls: 0 for no effect and ±100 for the full control effect; nearly all actives have a fitted effect of over 60% in size
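72 h, 37 °C compound treatment of KB-3-1 parental cells; CellTiter-Glo added, 10 min, luminescence read. Data corrected against DMSO-only plates and normalized before curve fitting.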
SW480 rereplic – DNA re-replication induction in SW480 cells | SW480 DNA re-replication, Hoechst DNA content imaging, 48 h | Potency, µM (top dose mostly 46.1 µM), for the others: at the top dose re-replication activation, actives largely listed as activators | hit rate 1.8% among 340,000; note: % of control where 0% means no effect; nearly all actives have a fitted effect of over 55% in size
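DNA re-replication was detected as more nuclei of elevated Hoechst intensity after 48 hr exposure to compound (23 nL pinned per well of 250 cells).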
HT1080 IDH1KD tx – toxicity to HT-1080 IDH1 knockdown cells (counter line); HT-1080 IDH1 knockdown viability, ATP luminescence, 48 h; Potency, µM (series often up to 46.1 µM), for the others: at the top dose activity, negative = toxicity, usual class: cytotoxic; hit rate 2% among 360,000; AID 686971;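 note: 0% = DMSO wells and -100% = cell-free medium wells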
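After a 2 h attachment period, IDH1KD HT-1080 cells took pin-transferred compound for 48 h at 37 °C; ATP-based luminescence after 10 min room-temperature reagent incubation reported viability.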
* marks the source's active call; other numbers are inactive results; i = inactive; ? = inconclusive; . = no result shown. In the library only some 7.9% were active in any assay of this set; here they are far more common. Calls come from the whole dose curve; as a rule, active = well fitted curve in the direction sought with a large enough effect; inconclusive = small, poorly fitted or top-dose-only effect, or another doubt; inactive = no such curve, though single readings can be large; an effect the other way counts as inactive or inconclusive. Potency is the fitted concentration of half-maximal effect.

SMILES	MCF10A rerep	KB-V1 MDR tox	HT1080-NT tox	KB-3-1 cytotox	SW480 rereplic	HT1080 IDH1KD tx
CCCC(=O)Oc1ccc2[nH]c(C(=O)c3cc4ccccc4[nH]3)cc2c1	.	i	.	i	.	.
CCOCc1c(C(=O)NC2=Nc3ccccc3NC(CC)=C2C(=O)OCC)oc2ccccc12	10.3µM*	?	?	?	20.6µM*	?
CCc1nn(CC(=O)N2CCCCC2)c(=O)c2cc3occc3n12	.	i	.	i	.	.
CCOc1ccc(NC(=O)CCN2CCN(c3ccccc3F)CC2)cc1	?	?	?	?	18.4µM*	?
CN(C)CCCNc1nc2cc(-c3cccc(C(F)(F)F)c3)sc2c(=O)n1C	.	i	?	i	.	?
CCOc1cc(-c2nccc3cc(OC)c(OC)cc23)cc(OCC)c1OCC	13.6%	i	-29.0%	i	-3.4%	?
CSc1ncc(Cl)c(C(=O)N(C)c2ccccc2)n1	.	i	.	i	.	.
COc1ccc(/C=C/c2ccc(=O)n(Cc3ccccc3)n2)cc1	20.6µM*	?	-15.6%	i	-4.3%	?
COc1cccc(/C=C2/Sc3ccc(C(=O)NCCN4CCCCCC4)cc3NC2=O)c1	20.6µM*	i	?	i	?	-16.4%
COC(=O)c1ccc(N2CCOCC2)c(NC(=O)c2cccnc2)c1	-2.3%	i	5.9%	i	1.0%	7.4%
Cc1ccc(-c2c(C(=O)Nc3ccccc3F)oc(=O)c3ccccc23)cc1	.	i	.	i	.	.
CCCCC(=O)NC(c1ccco1)c1cc(Cl)c2cccnc2c1O (stereo unspecified)	25.9%	?	?	?	?	9.2µM*
Cc1ccc(OCCCNCCO)c(Br)c1	?	i	?	i	?	20.6µM*
Oc1c(C(Nc2ccccn2)c2ccccc2)cc(Cl)c2cccnc12 (stereo unspecified)	.	i	.	?	.	.
O=c1[nH]c(NCCO)c(N=Cc2ccccc2)c(=O)[nH]1	?	i	?	i	2.31µM*	6.7%
CC(C)CC(N)c1csc(Nc2cc(Oc3ccccc3)ncn2)n1 (stereo unspecified)	.	?	20.6µM*	i	.	-23.5%
COc1ccc(C=NNC(=S)Nc2ccc(F)cc2)cc1OC	6.1%	i	-5.6%	i	-4.1%	-9.9%
O=C(CSc1nnc2sc3ccccc3n12)N1CCN(c2ccccc2)CC1	0.7%	8.2µM*	9.4%	i	-3.1%	-15.3%
CC(C)C(=O)N1CCN(c2ccccc2NC(=O)COc2ccc(C3CCCCC3)cc2)CC1	18.4µM*	.	?	.	?	?
CCC(=O)Nc1sc2c(c1C(=O)Nc1ccc(Br)cc1)CCCCC2	.	i	.	i	.	.
CC(C)c1ccc(C2C3=C(COC3=O)Nc3cc4c(cc32)OCO4)cc1 (stereo unspecified)	?	1.16µM*	1.46µM*	0.731µM*	?	1.64µM*
Cc1ccc(NC(=O)c2ncn(CCCN(CCCn3cnc(C(=O)Nc4ccc(C)c(C)c4)n3)Cc3ccc4[nH]ccc4c3)n2)cc1C	?	i	16.4µM*	i	?	20.6µM*
COc1ccc(CCNC(=O)Nc2nc(C(N)C3CCCCC3)cs2)cc1OC (stereo unspecified)	.	i	?	?	.	?
CCCCCCCCNc1ccccc1S(=O)(=O)NCc1ccccc1	5.17µM*	i	?	i	-6.0%	?
O=C(N/N=C/c1cccc2ccccc12)c1n[nH]c2c1CCCC2	?	2.59µM*	1.46µM*	4.11µM*	5.8µM*	1.46µM*
COc1cc(NC(=O)Nc2nc(C(N)C3CCCCC3)cs2)cc(OC)c1OC (stereo unspecified)	.	i	-76.7%	?	.	20.6µM*
